Inconclusive results are not listed. Activity calls are given as the source filed them. How the source made its calls, unless noted: active means hit-call score of the fitted dose curve at least 0.9, where 1 is the maximum; inconclusive means response in the unintended direction; inactive means score below 0.9.
How the values were obtained:
PGR (gene 5241) [1] = molecular target: PGR (gene 5241) (UniProt P06401); assay: TOX21_PR_BLA_Followup_Antagonist_ratio: Tox21 HEK293 Progesterone Receptor (PR) Antagonism Beta-lactamase Follow-Up Assay, Ratio (AID 2283934);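 further: PR-UAS-bla HEK293T cells stimulated with 1 nM R5020 agonist for 16 hr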
PGR (gene 5241), sequence (P06401 whole entry, looked up): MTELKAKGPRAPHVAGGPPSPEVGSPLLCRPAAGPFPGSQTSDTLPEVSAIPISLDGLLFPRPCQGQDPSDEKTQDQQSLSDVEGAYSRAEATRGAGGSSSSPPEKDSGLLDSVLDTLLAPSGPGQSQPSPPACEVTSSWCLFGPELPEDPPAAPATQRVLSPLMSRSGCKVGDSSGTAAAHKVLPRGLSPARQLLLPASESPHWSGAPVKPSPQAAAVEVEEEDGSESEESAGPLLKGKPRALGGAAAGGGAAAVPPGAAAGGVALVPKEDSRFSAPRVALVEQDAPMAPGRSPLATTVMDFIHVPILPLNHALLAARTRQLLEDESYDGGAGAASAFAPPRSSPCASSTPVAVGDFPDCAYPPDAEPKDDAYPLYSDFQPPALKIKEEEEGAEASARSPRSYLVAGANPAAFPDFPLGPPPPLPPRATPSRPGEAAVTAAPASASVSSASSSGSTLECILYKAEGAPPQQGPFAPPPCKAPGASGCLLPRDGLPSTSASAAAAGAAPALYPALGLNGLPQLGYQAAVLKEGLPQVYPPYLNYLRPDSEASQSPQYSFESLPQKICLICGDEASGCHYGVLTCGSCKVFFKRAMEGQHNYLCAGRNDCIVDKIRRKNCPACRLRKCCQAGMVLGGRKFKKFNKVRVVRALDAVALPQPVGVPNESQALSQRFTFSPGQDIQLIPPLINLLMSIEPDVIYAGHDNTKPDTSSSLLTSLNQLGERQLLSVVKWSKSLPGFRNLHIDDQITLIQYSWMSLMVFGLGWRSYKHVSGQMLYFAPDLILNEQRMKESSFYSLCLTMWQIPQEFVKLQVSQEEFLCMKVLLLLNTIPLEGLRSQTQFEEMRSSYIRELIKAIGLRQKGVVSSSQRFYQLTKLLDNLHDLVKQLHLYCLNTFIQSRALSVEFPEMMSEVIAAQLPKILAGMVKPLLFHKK
Summary of the method: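 Measured in PR-UAS-bla HEK293T cells co-treated with compound and 1 nM promegestone for 16 hr; beta-lactamase ratio read after 2 h FRET substrate loading, with parallel CellTiter-Glo cytotoxicity.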

[2] = TOX21_PR_BLA_Followup_Antagonist_viability: Viability Assessment in the Tox21 HEK293 Progesterone Receptor (PR) Antagonism Beta-lactamase Follow-Up Assay (AID 2283936);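 further: cells exposed to compound with R5020 agonist for 16 h; hits lower the luminescence signal meaning cytotoxicity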
Summary of the method: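 PR-UAS-bla HEK293T cells in medium with 2% charcoal-stripped FBS were treated with compounds plus R5020 for 16 hr at 37C. After the beta-lactamase read, CellTiter-Glo was added to the same wells and luminescence read after 30 min at room temperature.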

PGR (gene 5241) [3] = molecular target: PGR (gene 5241) (UniProt P06401); assay: TOX21_PR_LUC_Followup_Antagonist: Tox21 HEK293 Progesterone Receptor (PR) Antagonism Luciferase Follow-Up Assay (AID 2283938);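 further: curve fitted upward as signal gain over DMSO baseline despite antagonist label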
Description: TOX21_PR_LUC_Followup is a secondary assay for specificity for the TOX21_PR_BLA_Agonist assay. To differentiate true PR agonists from cytotoxic substances, this follow up assay is multiplexed with a cell viability assay.TOX21_PR_LUC_Followup_Antagonist is one of one assay component(s) measured or calculated from the TOX21_PR_LUC_Followup assay. It is designed to make measurements of luciferase induction, a form of inducible reporter, as detected with bioluminescence signals by CellTiter-Glo Luciferase-coupled ATP quantitation technologyData from the assay component TOX21_PR_LUC_Followup_Antagonist was analyzed into 1 assay endpoint. This assay endpoint, TOX21_PR_LUC_Followup_Antagonist, was analyzed in the positive analysis fitting direction relative to DMSO as the negative control and baseline of activity. Using a type of inducible reporter, gain-of-signal activity can be used to understand changes in the reporter gene as they relate to the gene NR3C3. Furthermore, this assay endpoint can be referred to as a primary readout, because the performed assay has only produced 1 assay endpoint. To generalize the intended target to other relatable targets, this assay endpoint is annotated to the nuclear receptor target family, where the subfamily is steroidal.
Quality Control Precautions: Maintain cells below 85-90% confluence in culture medium. For assay purpose, the cells should be cultured in assay medium with 10% charcoal stripped FBS for 5 days with alternate day medium changed to fresh medium. Especially while in assay culture, the cells should not reach more than 85% confluence as they would become harder to detach if they reach over confluence.Assay Protocol: HEK293-PR-A-luc cells were dispensed at 3,000 cells/5 uL/well of culture medium into white wall/solid-bottom 1536-well plates using a Multidrop Combi (ThermoFisher Scientific, Waltham, MA) dispenser. After the assay plates were incubated at 37C and […] for 5 h, 23 nL of compounds dissolved in DMSO, positive controls or DMSO only was transferred to the assay plate by a Pintool station (Kalypsys, San Diego, CA). The plates were incubated at 37C and […] for 16 h. Then 4 uL of ONE-Glo reagent (Promega, Madison, WI) was added to each plate using a BioRAPTR Flying Reagent Dispenser (FRD) workstation (Beckman Coulter, Indianapolis, IN, USA) and luminescence was quantified on a ViewLux (PerkinElmer, Shelton, CT) plate reader after 30 min incubation at room temperature.

[4] = TOX21_PR_LUC_Followup_Antagonist_viability: Viability Assessment in the Tox21 HEK293 Progesterone Receptor (PR) Antagonism Luciferase Follow-Up Assay (AID 2283940)
Summary of the method: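 Loss of CellTiter-Glo ATP signal indicates cytotoxicity in HEK293-PR-A-luc cells grown in 10% charcoal-stripped FBS medium, seeded 3,000 per well and incubated 16 h with compound at 37C.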

[5] = TOX21_PR_LUC_Followup_Agonist_viability: Viability Assessment in the Tox21 HEK293 Progesterone Receptor (PR) Agonism Luciferase Follow-Up Assay (AID 2283941);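 further: loss of signal means cytotoxicity so actives lower viability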
Summary of the method: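 Seeding: HEK293-PR-A-luc, 3,000 cells/well, 5 h at 37C. Treatment: compound in DMSO, 16 h, 37C. Read: CellTiter-Glo ATP luminescence, signal loss taken as lower viability.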

THRA (gene 7067) = THRA (gene 7067) (UniProt P10827); assay: TOX21_TRA_COA_Agonist_Followup_ratio: Tox21 Thyroid Hormone Receptor alpha Agonism through Coactivator Recruitment Follow-Up Assay, Ratio (AID 2283948; active means hit-call score of the fitted dose curve at least 0.9, where 1 is the maximum; inactive means score below 0.9)
THRA (gene 7067), sequence (P10827 whole entry, looked up, the tested form may be a part): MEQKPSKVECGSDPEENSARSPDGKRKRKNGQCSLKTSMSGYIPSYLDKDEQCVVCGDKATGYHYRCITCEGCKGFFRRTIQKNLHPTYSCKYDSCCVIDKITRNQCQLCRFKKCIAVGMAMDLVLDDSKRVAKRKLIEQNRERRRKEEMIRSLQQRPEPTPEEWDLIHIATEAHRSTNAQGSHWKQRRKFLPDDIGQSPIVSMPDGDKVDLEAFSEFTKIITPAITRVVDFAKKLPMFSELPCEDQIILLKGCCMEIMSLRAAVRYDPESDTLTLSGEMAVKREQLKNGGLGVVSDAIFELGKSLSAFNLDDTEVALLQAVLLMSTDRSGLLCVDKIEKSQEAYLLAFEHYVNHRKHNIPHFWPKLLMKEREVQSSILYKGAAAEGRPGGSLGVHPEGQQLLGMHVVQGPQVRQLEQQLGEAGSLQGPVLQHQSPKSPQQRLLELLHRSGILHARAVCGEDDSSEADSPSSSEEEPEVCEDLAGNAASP
Summary of the method: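 Read-out is the 520/495 nm emission ratio (ex 340 nm), scaled between DMSO-only wells as 0% and T3 wells as 100%. It reflects fluorescein-SRC-2 peptide recruitment to GST-TRα LBD detected via terbium anti-GST antibody.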

THRB (gene 7068) = THRB (gene 7068) (UniProt P10828); assay: TOX21_TRB_BLA_Agonist_Followup_ratio: Tox21 Thyroid Hormone Receptor beta Agonism Beta-lactamase (BLA) Follow-Up Assay, Ratio (AID 2283954)
THRB (gene 7068), sequence (P10828 whole entry, looked up, the tested form may be a part): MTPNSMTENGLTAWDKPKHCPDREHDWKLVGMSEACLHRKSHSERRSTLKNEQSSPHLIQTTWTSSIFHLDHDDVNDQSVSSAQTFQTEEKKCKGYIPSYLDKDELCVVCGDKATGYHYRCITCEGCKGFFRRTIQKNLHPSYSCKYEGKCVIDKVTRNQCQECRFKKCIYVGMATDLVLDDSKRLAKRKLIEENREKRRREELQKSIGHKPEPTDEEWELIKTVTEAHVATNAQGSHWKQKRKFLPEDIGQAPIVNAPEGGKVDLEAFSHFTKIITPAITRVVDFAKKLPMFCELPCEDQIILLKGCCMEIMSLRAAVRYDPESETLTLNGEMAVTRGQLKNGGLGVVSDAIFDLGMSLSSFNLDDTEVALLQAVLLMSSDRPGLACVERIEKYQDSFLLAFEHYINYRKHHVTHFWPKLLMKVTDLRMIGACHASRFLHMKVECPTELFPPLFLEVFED
Summary of the method: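 Agonist mode: compounds (11-point, triplicate) incubated 18 h with HEK293T cells carrying GAL4-DBD/human TRβ-LBD and UAS-β-lactamase. Blue/green (460/530 nm) FRET ratio read after 2 h CCF4-AM loading; CellTiter-Glo viability run in the same plates.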

[6] = TOX21_TRB_BLA_Agonist_Followup_viability: Viability Assessment in the Tox21 Thyroid Hormone Receptor beta Agonism Beta-lactamase (BLA) Follow-Up Assay (AID 2283956)
Description: The GeneBLAzer TRb-UAS-bla HEK293T assay kit for human TRb (ThermoFisherScientific Catalog No. K1684) was used as a secondary assay for specificity (TRb-bla). This assay contained the ligand-binding domain (LBD) of the human TRb fused to the DNA-binding domain of GAL4 stably integrated in the GeneBLAzer UAS-bla HEK293Tcell line. The reporter gene, b-lactamase, is under the transcriptional control of a UAS that binds the GAL4 DNA-binding domain. A cell viability assay was run in parallel for these cells as well using the CellTiter-Glo viability assay kit.TOX21_TRB_BLA_Agonist_Followup_viability is a component of the TOX21_TRB_BLA_Agonist_Followup assay. This component measures cell viability using the CellTiter-Glo Luciferase-coupled ATP quantitation.The assay component endpoint TOX21_TRB_BLA_Agonist_Followup_viability was analyzed with bidirectional fitting relation to DMSO as the negative control and baseline of activity. Using a type of viability reporter, loss-of-signal activity can be used to understand changes in viability. […]
Cell Media Required: Growth (90% DMEM/F-12, 10% Fetal Bovine Calf Serum, 100U/ml Penicillin, 100 ug/ml Streptomycin), Assay (10ng/mL sodium selenite, 10 ug/mL humanapo-transferrin, 10 uM ethanolamine, 10 ug/mL insulin, 500 ug/mL bovine serum albumin (BSA))Assay Protocol: TRb-bla cells were dispensed at 3,000 cells/well in 5 uL of the assay medium containing phenol red-free DMEM with 2% charcoal-stripped FBS in 1,536-well black-wall/clear-bottom plates using an FRD. […] After 2-h incubation at room temperature, the fluorescence intensity was measured using an Envision plate reader. Data were expressed as the ratio of 460:530nm. The cytotoxicity of the compounds was measured in the same plates by adding 4 uL of CellTiter-Glo reagent to each well and incubating the plates at room temperature for 30 min. […] Data were expressed as relative fluorescence units (cell viability assay) and relative luminescence units (luciferase reporter assay).

PGR (gene 5241) [7] = molecular target: PGR (gene 5241) (UniProt P06401); assay: TOX21_PR_LUC_Followup_Agonist: Tox21 HEK293 Progesterone Receptor (PR) Agonism Luciferase Follow-Up Assay (AID 2283937; active means hit-call score of the fitted dose curve at least 0.9, where 1 is the maximum; inactive means score below 0.9)
Summary of the method: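 In HEK293 cells stably expressing PR-A with a luciferase reporter, compounds were incubated 16 h at 37C, and induced luminescence was quantified with ONE-Glo, multiplexed with cell viability.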

[8] = molecular target: Thyroid hormone receptor alpha (Rattus norvegicus) + Thyroid hormone receptor beta (Rattus norvegicus) (UniProt P18113+P63059); assay: TOX21_TR_LUC_GH3_Agonist_Followup: Tox21 GH3 Thyroid Hormone Receptor Agonism Luciferase Follow-Up Assay (AID 2283939)
Thyroid hormone receptor alpha (Rattus norvegicus) + Thyroid hormone receptor beta (Rattus norvegicus), sequence (P63059 whole entry, looked up): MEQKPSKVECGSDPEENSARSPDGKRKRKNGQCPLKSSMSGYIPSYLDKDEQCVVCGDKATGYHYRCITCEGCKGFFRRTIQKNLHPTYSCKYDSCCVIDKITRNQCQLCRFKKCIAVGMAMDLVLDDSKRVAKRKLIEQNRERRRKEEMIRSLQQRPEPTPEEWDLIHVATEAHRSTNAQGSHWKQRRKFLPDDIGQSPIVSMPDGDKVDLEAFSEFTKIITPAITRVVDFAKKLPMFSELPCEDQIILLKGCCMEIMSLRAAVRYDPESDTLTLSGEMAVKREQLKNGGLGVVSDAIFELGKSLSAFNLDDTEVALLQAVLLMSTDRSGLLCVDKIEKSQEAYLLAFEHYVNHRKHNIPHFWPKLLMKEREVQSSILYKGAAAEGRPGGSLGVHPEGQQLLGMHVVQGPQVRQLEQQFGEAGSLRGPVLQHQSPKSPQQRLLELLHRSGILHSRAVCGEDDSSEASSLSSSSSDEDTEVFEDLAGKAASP
Thyroid hormone receptor alpha (Rattus norvegicus) + Thyroid hormone receptor beta (Rattus norvegicus), sequence (P18113 whole entry, looked up): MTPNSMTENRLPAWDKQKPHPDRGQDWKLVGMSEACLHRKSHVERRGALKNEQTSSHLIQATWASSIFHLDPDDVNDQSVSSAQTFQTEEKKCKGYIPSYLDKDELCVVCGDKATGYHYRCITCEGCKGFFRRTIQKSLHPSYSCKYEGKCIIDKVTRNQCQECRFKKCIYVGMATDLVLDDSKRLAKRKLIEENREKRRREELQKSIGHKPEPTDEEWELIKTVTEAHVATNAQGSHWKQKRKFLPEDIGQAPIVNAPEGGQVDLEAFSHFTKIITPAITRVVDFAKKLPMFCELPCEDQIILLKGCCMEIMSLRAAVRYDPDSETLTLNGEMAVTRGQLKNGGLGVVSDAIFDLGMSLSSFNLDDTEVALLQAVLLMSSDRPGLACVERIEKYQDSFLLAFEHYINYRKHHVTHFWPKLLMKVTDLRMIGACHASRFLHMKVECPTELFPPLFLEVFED
Summary of the method: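 Agonist-mode confirmatory run: 15 concentrations (5 nM to 92 uM final) on GH3 rat pituitary cells, 24 h at 37C/5% CO2, T3 as positive control. Luminescence read with ONE-Glo after 30 min.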

CC(C)C1CCC(Cc2ccc(Cl)cc2)C1(O)Cn1cncn1 (stereo not given)
AC50 (PGR (gene 5241) [1]): 15.8 µM (active) | outcome [2]: inactive | AC50 (PGR (gene 5241) [3]): 22 µM (active) | outcome [4]: inactive | outcome [5]: inactive

Clc1ccc(C2(Cn3cncn3)CC(Br)CO2)c(Cl)c1 (stereo not given)
AC50 (PGR (gene 5241) [1]): 37.7 µM (active) | outcome [2]: inactive | AC50 (PGR (gene 5241) [3]): 46.1 µM (active) | outcome [4]: inactive | outcome [5]: inactive

Nc1ccc(-c2ccc(N)c(Cl)c2)cc1Cl
AC50 (PGR (gene 5241) [1]): 5.01 µM (active) | outcome [2]: inactive | AC50 (PGR (gene 5241) [3]): 6.09 µM (active) | outcome [4]: inactive | outcome [5]: inactive

CC(C)(c1ccccc1)c1ccc(O)c(C(C)(C)c2ccccc2)c1
outcome (THRA (gene 7067)): inactive | outcome (THRB (gene 7068)): inactive | outcome [6]: inactive

C[C@H]1CCCC(=O)CCC/C=C/c2cc(O)cc(O)c2C(=O)O1
AC50 (PGR (gene 5241) [1]): 14.4 µM (active) | outcome [2]: inactive | outcome (PGR (gene 5241) [7]): inactive | outcome (PGR (gene 5241) [3]): inactive | outcome [4]: inactive | outcome [5]: inactive

CC1(C)CCC(Cc2ccc(Cl)cc2)C1(O)Cn1cncn1 (stereo not given)
AC50 (PGR (gene 5241) [1]): 16.8 µM (active) | outcome [2]: inactive | AC50 (PGR (gene 5241) [3]): 21.6 µM (active) | outcome [4]: inactive | outcome [5]: inactive

C[C@]12CC[C@H](O)CC1=CC[C@@H]1[C@@H]2CC[C@]2(C)C(=O)CC[C@@H]12
AC50 (PGR (gene 5241) [1]): 16.1 µM (active) | outcome [2]: inactive | outcome (PGR (gene 5241) [3]): inactive | outcome [4]: inactive | outcome [5]: inactive

C[C@]12CCC(=O)C[C@@H]1CC[C@@H]1[C@@H]2CC[C@]2(C)[C@@H](O)CC[C@@H]12
outcome (PGR (gene 5241) [1]): inactive | outcome [2]: inactive | outcome [4]: inactive | outcome [5]: inactive

O=C1C2(Cl)C3(Cl)C4(Cl)C(Cl)(Cl)C5(Cl)C3(Cl)C1(Cl)C5(Cl)C24Cl (stereo not given)
AC50 (PGR (gene 5241) [1]): 63 µM (active) | outcome [2]: inactive | outcome (PGR (gene 5241) [7]): inactive | AC50 (PGR (gene 5241) [3]): 33.8 µM (active) | outcome [4]: inactive | outcome [5]: inactive

Oc1ccc(-c2ccccc2)cc1
AC50 (PGR (gene 5241) [1]): 29.5 µM (active) | outcome [2]: inactive | AC50 (PGR (gene 5241) [3]): 33 µM (active) | outcome [4]: inactive

CC(C)(OO)c1ccccc1
outcome (THRA (gene 7067)): inactive | outcome [6]: inactive

CC12CC1(C)C(=O)N(c1cc(Cl)cc(Cl)c1)C2=O (stereo not given)
outcome (PGR (gene 5241) [1]): inactive | outcome (PGR (gene 5241) [7]): inactive | outcome (PGR (gene 5241) [3]): inactive | outcome [4]: inactive | outcome [5]: inactive

NNC(=S)NN
outcome [8]: inactive | outcome (THRA (gene 7067)): inactive

C=C(C)C(=O)[O][Sn]([CH2]CCC)([CH2]CCC)[CH2]CCC
outcome (THRA (gene 7067)): inactive | AC50 (THRB (gene 7068)): 68.3 µM (active) | AC50 [6]: 7.08 µM (active)

Reference: PubChem BioAssay (EPA / NIEHS)
